# Data taken from the supplement of paper PMC10646978.
# ± gives the standard deviation.
# Legend:
# Details in all cases: modulator concentration 10 µM
# [1] = tested on: RAW-Dual (murine macrophage reporter line); assay: NF-kB reporter (SEAP) activity fold change vs agonist alone; higher = enhanced NF-kB activity
# Outline: (§1)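 RAW-Dual murine macrophage reporter cells were plated at 50 000 per well in 384-well plates, pin-transferred compound to 10 μM final, and pre-incubated for 1 hour at 37 °C before a PRR agonist was added and the cells incubated overnight. NF-κB activity was read from supernatant SEAP with QUANTI-Blue at 620 nm absorbance, and IRF activity from Lucia luciferase with QUANTI-Luc by luminescence. Each signal was expressed as fold change by dividing by the mean agonist-only control on the same plate. Two replicate plates were averaged, with errors obtained by propagation.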
# [2] = tested on: RAW-Dual (murine macrophage reporter line); assay: IRF reporter (Lucia luciferase) activity fold change vs agonist alone; higher = enhanced IRF activity
# Outline: as §1
# [3] = tested on: RAW-Dual (murine macrophage reporter line); assay: viability score (confluency relative to resting cells, overnight) (fraction); higher = more viable, active = viable (0.7 or more)
# Outline: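 Overnight exposure to 10 μM final compound was carried out on RAW-Dual macrophages in 384-well plates. IncuCyte software generated two confluency masks over all wells imaged with IncuCyte. The viability score gives confluency in relation to resting cells. A compound met the cutoff if each mask exceeded 70% of resting cells.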
# [4] = agonist: CpG ODN 1826 0.5 ug/mL
SMILES,"NF-kB reporter [1, 4]",NF-kB reporter ([1]; agonist: LPS 0.1 ug/mL),NF-kB reporter ([1]; agonist: MPLA […]),IRF reporter ([2]; agonist: 3'3'-cGAMP 10 ug/mL),IRF reporter ([2]; agonist: LPS 0.1 ug/mL),IRF reporter ([2]; agonist: MPLA […]),viability score [3]
COC(C)(CNC(=O)CSc1ccc(F)cc1)c1cccc(Cl)c1 (configuration not stated),1.11 ± 0.4,1.07 ± 0.11,1.01 ± 0.074,0.973 ± 0.082,0.992 ± 0.13,1.12 ± 0.32,0.987 (active)
NC(=O)c1cc(NC(=O)c2ccc(Cl)c(Cl)c2)cc(C(N)=O)c1,1.15 ± 0.073,1.04 ± 0.13,1.01 ± 0.048,0.88 ± 0.032,0.943 ± 0.048,0.964 ± 0.096,0.997 (active)
CC(C)C1=NN2C(=N)C(=Cc3ccc(-c4ccccc4[N+](=O)[O-])o3)C(=O)N=C2S1,0.927 ± 0.078,0.953 ± 0.065,0.944 ± 0.066,0.89 ± 0.043,1.48 ± 0.22,1.06 ± 0.22,1.01 (active)
Cc1nc(N(C)C)nc(C)c1NC(=O)CC(C)C,0.95 ± 0.066,0.92 ± 0.075,0.837 ± 0.089,1.1 ± 0.055,0.967 ± 0.1,0.897 ± 0.39,1.01 (active)
Cc1ccc(Nc2nc(N3CCOCC3)nc(N3CCN(c4ccccc4)CC3)n2)cc1,0.454 ± 0.029,1.05 ± 0.084,1.98 ± 0.059,0.711 ± 0.027,1.4 ± 0.067,1.9 ± 0.18,0.996 (active)
O=C(NN=Cc1ccc([N+](=O)[O-])o1)c1ccc(O)cc1,2.16 ± 0.17,1.49 ± 0.097,1.62 ± 0.066,0.956 ± 0.063,1.77 ± 0.18,1.22 ± 0.22,0.938 (active)
Cc1ccc(S(=O)(=O)n2nc(C)c(C)c2C)cc1C,0.929 ± 0.047,1.11 ± 0.11,1.05 ± 0.068,1.07 ± 0.068,1.2 ± 0.16,1.26 ± 0.34,1.01 (active)
O=C(O)C=Cc1ccc2c(c1)OCCO2,1 ± 0.077,0.902 ± 0.075,1.14 ± 0.12,1.07 ± 0.059,1.35 ± 0.2,1.47 ± 0.33,1.02 (active)
CC(C)(C)N.CCCC(NC(C)C(=O)N1C(C(=O)O)CC2CCCCC21)C(=O)OCC (configuration not stated),0.927 ± 0.074,0.864 ± 0.15,0.947 ± 0.094,0.996 ± 0.036,1.21 ± 0.16,1.3 ± 0.18,1.02 (active)
NC(=O)N1CCC(CC(=O)N2CCC([C@H]3c4ncc(Br)cc4CCc4cc(Cl)cc(Br)c43)CC2)CC1,0.342 ± 0.047,0.434 ± 0.12,0.615 ± 0.19,0.325 ± 0.012,0.889 ± 0.23,1.2 ± 0.17,0.0582 (inactive)
Cc1nc(-c2ccc(S(=O)(=O)N3C4CCC3CC(Oc3cccnc3)C4)cc2)co1 (configuration not stated),1 ± 0.093,1.08 ± 0.086,0.94 ± 0.051,1.04 ± 0.077,1.14 ± 0.087,1 ± 0.092,1.01 (active)
COc1ccc(CC(=O)N2CCC(N3CCC(OC)CC3)CC2)cc1OC,0.965 ± 0.063,1.09 ± 0.087,0.893 ± 0.041,0.949 ± 0.05,1.02 ± 0.11,1.08 ± 0.35,0.974 (active)
CCCCN(CCCC)S(=O)(=O)c1ccc(N2CCCC2=O)c([N+](=O)[O-])c1,1.02 ± 0.12,1.07 ± 0.071,1 ± 0.062,0.975 ± 0.15,1.1 ± 0.13,1.13 ± 0.27,1 (active)
CSc1nc2cc(Oc3cccc(Cl)c3Cl)c(Cl)cc2[nH]1,0.416 ± 0.14,0.771 ± 0.084,0.63 ± 0.037,0.831 ± 0.025,1.41 ± 0.26,1.34 ± 0.21,0.921 (active)
O=C(NC(=S)Nc1ccc2[nH]c(=O)[nH]c2c1)c1ccc(Cl)cc1,0.958 ± 0.082,1.13 ± 0.075,0.95 ± 0.042,0.94 ± 0.17,1.03 ± 0.043,0.994 ± 0.22,1 (active)
O=C(Cc1ccc([N+](=O)[O-])cc1)NN=Cc1ccccn1,1.09 ± 0.18,1.07 ± 0.077,1.04 ± 0.04,0.89 ± 0.11,1.05 ± 0.12,1.08 ± 0.14,1 (active)
COc1ccc(C=Nn2cc(-c3ccc(Cl)cc3)nc2N=Cc2cc(Br)cc(Br)c2O)cc1,0.863 ± 0.068,0.919 ± 0.067,0.874 ± 0.094,0.883 ± 0.037,1.08 ± 0.14,1.07 ± 0.23,1.02 (active)
Nc1nc(Cl)nc2c1ncn2[C@H]1C[C@H](O)[C@@H](CO)O1,1.91 ± 0.4,1.39 ± 0.11,1.65 ± 0.12,0.723 ± 0.055,1.09 ± 0.096,1.08 ± 0.22,0.244 (inactive)
CC1CCN(C2CC(=O)N(c3ccc(S(=O)(=O)N4CCOCC4)cc3)C2=O)CC1 (configuration not stated),0.986 ± 0.082,1.02 ± 0.065,0.843 ± 0.05,1.02 ± 0.025,1.33 ± 0.096,0.995 ± 0.23,1 (active)
CCOC(=O)C1=C(C)NC(C)=C(C(=O)OC)C1c1cccc(Cl)c1Cl (configuration not stated),0.824 ± 0.081,0.603 ± 0.053,0.764 ± 0.068,1.13 ± 0.06,1.35 ± 0.095,1.03 ± 0.17,0.859 (active)
Cc1ccc(O)c(C2=NOC(O)(C(F)(F)F)C2)c1 (configuration not stated),1.05 ± 0.065,0.955 ± 0.074,0.919 ± 0.054,0.975 ± 0.037,1.43 ± 0.24,1.04 ± 0.093,0.339 (inactive)
O=C(NC(Cc1cc(=O)[nH]c2ccccc12)C(=O)O)c1ccc(Cl)cc1 (configuration not stated),1.4 ± 0.19,1.19 ± 0.21,0.968 ± 0.055,0.918 ± 0.03,1.32 ± 0.16,1.09 ± 0.16,0.992 (active)
CCOc1nccn2c(CNC(=O)c3cccnc3)nnc12,0.929 ± 0.098,1.05 ± 0.084,1.11 ± 0.15,1.03 ± 0.064,1.02 ± 0.19,1 ± 0.4,0.988 (active)
CN(C)[C@@H](CCOc1cccc2ccccc12)c1ccccc1.Cl,0.603 ± 0.11,1.01 ± 0.17,0.66 ± 0.044,0.47 ± 0.015,1.25 ± 0.11,0.854 ± 0.068,0.178 (inactive)
Cc1cc(Nc2cc(N3CCN(C)CC3)nc(Sc3ccc(NC(=O)C4CC4)cc3)n2)n[nH]1,0.0769 ± 0.0068,0.142 ± 0.0072,0.23 ± 0.021,0.136 ± 0.011,0.537 ± 0.041,0.451 ± 0.06,0.91 (active)
CC(C)NCC(O)COc1cccc2ccccc12.Cl (configuration not stated),0.858 ± 0.12,1.05 ± 0.13,1.03 ± 0.06,0.66 ± 0.051,1.21 ± 0.22,1.12 ± 0.29,0.984 (active)
